Screens deposited in PubChem by Paczesny and Yang Labs, IUPUI and University of Michigan.
Shown is part of a subset that was picked to be rich in hits.
ST2 inh: inhibitors of human ST2 (IL1RL1) binding to IL-33 | Q01638 | AlphaLISA ST2-Fc/biotin-IL-33 interaction, 1 h | inhibition, % for hits at 17 µM | hit rate 2.3% among 78,000; in the data active = inhibition above about 30%
Target sequence (Q01638 whole entry, looked up): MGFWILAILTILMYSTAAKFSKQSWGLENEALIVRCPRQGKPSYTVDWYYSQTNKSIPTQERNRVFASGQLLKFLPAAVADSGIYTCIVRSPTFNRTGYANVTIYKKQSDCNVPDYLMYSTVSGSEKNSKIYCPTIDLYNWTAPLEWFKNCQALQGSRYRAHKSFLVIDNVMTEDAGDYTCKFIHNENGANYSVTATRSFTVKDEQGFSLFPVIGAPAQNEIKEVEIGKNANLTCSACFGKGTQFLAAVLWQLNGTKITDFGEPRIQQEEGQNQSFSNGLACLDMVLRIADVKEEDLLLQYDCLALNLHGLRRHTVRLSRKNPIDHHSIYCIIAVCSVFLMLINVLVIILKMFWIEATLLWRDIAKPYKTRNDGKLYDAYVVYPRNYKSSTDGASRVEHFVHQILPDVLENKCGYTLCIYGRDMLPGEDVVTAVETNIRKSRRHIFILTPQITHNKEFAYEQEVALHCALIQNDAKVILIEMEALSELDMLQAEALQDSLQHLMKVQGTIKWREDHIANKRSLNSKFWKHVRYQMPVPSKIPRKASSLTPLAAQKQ
Large screens that a line does not name were inactive.

COc1ccc(Br)cc1CN1CCN(c2ccccc2C)CC1	none
COc1ccc(CN2CCN(Cc3ccccc3)CC2)cc1Br	none
C=C[C@H]1CN2CC[C@H]1C[C@@H]2CNC(=O)NC1CCCCC1	none
c1cncc(-n2cccc2CN2CCCN3CCC[C@H]3C2)c1	none
O=C(Cc1ccccc1)Nc1ccc2n(c1=O)C[C@H]1C[C@@H]2CN(C(=O)c2ccccn2)C1	none
Fc1ccc(CN2CCN(c3ccccc3Cl)CC2)cc1	none
O=C(NCc1cccnc1)[C@H]1CN2CCC1C[C@@H]2Cn1cc(-c2cccc(O)c2)nn1 (stereo not given in full)	none
CC(=O)Nc1ccc(CNC(=O)CN2CC=C(c3cnn(C)c3)CC2)cc1	none
C=CCN(C)C[C@H]1CN2CC[C@H]1C[C@@H]2CNC(=S)NCc1ccco1	none
COc1ccc(CN2CCN(c3cccc(C)c3C)CC2)cc1	none
Clc1ccccc1CN1CCN(Cc2ccc3c(c2)OCO3)CC1	none
Cn1nc(-c2cccs2)cc1[C@H]1CN2CC[C@H]1C[C@@H]2CNC(=O)Nc1cccc(C#N)c1	ST2 inh 35.0%
N#Cc1ccc(C(=O)N2C[C@@H]3C[C@H](C2)c2c(-c4cccc(C#N)c4)ccc(=O)n2C3)cc1	none
CC1N=C(c2ccccc2)c2ccccc2N(CC(=O)Nc2ccccc2C(F)(F)F)C1=O (stereo not given)	none
COc1ccc(N2CCN(Cc3ccc(Cl)c(Cl)c3)CC2)cc1	ST2 inh 35%
C#C[C@H]1CN2CC[C@H]1C[C@@H]2CNC(=S)NC1CCCCC1	none
Cc1ccccc1N1CCN(Cc2ccc(O)cc2)CC1	none
O=[N+]([O-])c1cc(Cl)ccc1N1CCN(Cc2ccccc2)CC1	ST2 inh 31.0%
CC(Nc1ccc([N+](=O)[O-])c2cccnc12)c1ccc(Br)cc1 (stereo not given)	ST2 inh 40%
O=C(Nc1ccc(=O)n2c1[C@@H]1C[C@@H](CN(C(=O)c3ccc(F)cc3)C1)C2)c1cncnc1	none
CCc1ccc(CN2CCN(c3ccccc3OC)CC2)cc1	ST2 inh 97.0%
CN1CCN(Cc2cccc([N+](=O)[O-])c2)CC1	none
COc1ccc(CN2CCN(c3ccc(F)cc3)CC2)c(OC)c1	none
CN(C)c1ccc(CN2CCN(c3ccc(F)cc3)CC2)cc1	ST2 inh 38.0%
Fc1ccccc1N1CCN(Cc2ccc(Cl)cc2)CC1	none
N#Cc1cccc(-c2ccc3n(c2=O)C[C@H]2C[C@@H]3CN(C(=O)NC3CCCCC3)C2)c1	none
CN1CCN(c2ncnc(N)c2[N+](=O)[O-])CC1	none
COc1ccccc1-c1cc([C@H]2CN3CC[C@H]2C[C@@H]3CNC(=O)c2ccc3c(c2)OCO3)n(C)n1	none
Cc1cccc(CN2CCN(C)CC2)c1	none
CCC1CCC(NCCc2ccc(OC)cc2)CC1 (stereo not given)	none
Cc1c(C(=O)N2CCC3(CC2)OCCO3)oc2ccc(S(=O)(=O)N(C)C3CCCCC3)cc12	none
Fc1ccc(CN2CCN(c3cccc(Cl)c3)CC2)cc1	none
Clc1ccc(CN2CCN(c3ccccc3)CC2)cc1Cl	none
Cc1ccc(N2CCN(Cc3c(F)cccc3Cl)CC2)cc1	ST2 inh 36%
COc1ccccc1N1CCN(Cc2cccc(Cl)c2)CC1	none
Cc1ccccc1N1CCN(Cc2ccc(N(C)C)cc2)CC1	ST2 inh 45%
COc1ccc(N2CCN(Cc3cc(Br)ccc3OC)CC2)cc1	ST2 inh 41%
Cn1nc(-c2ccc3ccccc3c2)cc1[C@H]1CN2CC[C@H]1C[C@@H]2CNCc1ccccn1	none
COc1cccc(N2CCN(Cc3ccccc3OC)CC2)c1	none
CC(C)CNC(=S)NC[C@H]1C[C@@H]2CCN1C[C@@H]2c1cc(-c2ccc(F)cc2)nn1C	none
CSc1ccc(-c2ccc(=O)n3c2[C@@H]2C[C@@H](CN(C(=O)c4ccco4)C2)C3)cc1	none
N#CC1=C(N)Oc2c(c(=O)oc3ccccc23)C1c1cc([N+](=O)[O-])cs1 (stereo not given)	none
O=C(Nc1ccccc1)Nc1ccc2n(c1=O)C[C@H]1C[C@@H]2CN(C(=O)c2cccnc2)C1	none
Cc1ccc(CN2CCN(c3ccc(Cl)cc3)CC2)cc1	none
S=C(NC[C@H]1C[C@@H]2CCN1C[C@@H]2CN1CCC(Cc2ccccc2)CC1)Nc1ccc(-n2cccn2)cc1	none
COc1ccc(CCN(C)Cc2cc(OC)c(OC)cc2[N+](=O)[O-])cc1OC	none
O=[N+]([O-])c1ccc(NCCCN2CCOCC2)c2cccnc12	none
COc1cc(CN2CCN(c3ccc(F)cc3)CC2)ccc1O	none
NC(=O)c1ccc(OCC(O)CN2CC=C(c3ccc(F)cc3)CC2)cc1 (stereo not given)	none
Cc1cccc(CN2CCN(c3ccccc3Cl)CC2)c1	none
Cc1ccccc1CN1CCN(c2ccc([N+](=O)[O-])cc2)CC1	ST2 inh 36.0%
O=c1c2ccccc2nc(-c2ccccc2Cl)n1-c1ccccc1O	none
CCN1CCN(Cc2ccc(OC)c(C)c2)CC1	none
CN1CCN(Cc2ccccc2[N+](=O)[O-])CC1	none
CCOc1ccc(CN2CCN(c3ccccc3OC)CC2)cc1	none
CCCC[C@@H]1CN(C)CC[C@]1(O)c1ccccc1	none
COC(=O)c1cccc(NC(=S)NC[C@H]2C[C@@H]3CCN2C[C@@H]3c2cc(-c3ccco3)nn2C)c1	none
CC(c1c(O)c2ccccc2oc1=O)c1c(O)c2ccccc2oc1=O	ST2 inh 36%
c1ccc(CN2CCN(c3ccccc3)CC2)cc1	none
COCCNC(=S)NC[C@H]1C[C@@H]2CCN1C[C@@H]2CN1CCC(C)CC1	none
C=C[C@H]1CN2CC[C@H]1C[C@@H]2CNC(=S)Nc1cccc(C(=O)OC)c1	none
CN1CCN(C[C@H]2CN3CC[C@H]2C[C@@H]3CNC(=S)NCc2ccco2)CC1	none
COc1ccc(N2CCN(Cc3cccc(Cl)c3Cl)CC2)cc1	ST2 inh 32%
C[C@@H]1C(=O)O[C@H]2[C@H](O)[C@@]34[C@@H]5OC(=O)[C@@]3(O[C@@H]3OC(=O)[C@H](O)[C@@]34[C@H](C(C)(C)C)[C@H]5O)[C@@]12O	none
O=c1c2ccccc2nc(-c2ccccc2)n1-c1ccccc1Cl	none
Cc1ccc(NC(=O)CN2C(=O)C(C)N=C(c3ccccc3)c3ccccc32)c(Cl)c1 (stereo not given)	none
S=C(NCCN1CCOCC1)NC[C@H]1C[C@@H]2CCN1C[C@@H]2CN1CCOCC1	none
Cc1ccc(CN2CCCN(CC(=O)NC(C)C)S2(=O)=O)cc1	none
C[Se]C[C@H](N)C(=O)O	none
Cc1ccccc1-n1c(/C=C2\C(=O)N(C)c3ccccc32)nc2ccccc2c1=O	ST2 inh 49%
COc1ccc(N2CCN(Cc3ccc(Cl)cc3)CC2)cc1	ST2 inh 44%
CN1C(=O)C2(CCN(Cc3cccnc3N)CC2)c2ccccc21	none
O=C(c1ccncc1)N1C[C@@H]2C[C@H](C1)c1ccc(-c3ccc4ccccc4c3)c(=O)n1C2	none
CN1CCN(c2ccc(C=O)cc2[N+](=O)[O-])CC1	none
Cn1nc(C2CCCC2)cc1[C@H]1CN2CC[C@H]1C[C@@H]2CNC(=S)Nc1ccccc1	none
CN(C)c1ccc(CN2CC=C(c3ccc(F)cc3)CC2)cc1	ST2 inh 40.0%
Brc1cccc(CN2CCN(c3ccccc3)CC2)c1	ST2 inh 31%
CCOc1ccc(CN2CCN(c3ccccc3C)CC2)cc1	none
COc1ccccc1C(=O)N1C[C@@H]2C[C@H](C1)c1c(-c3ccccc3F)ccc(=O)n1C2	none
CN(N=O)c1ccc(O)c(O)c1	ST2 inh 69.0%
COc1ccc(C(=O)N2C[C@@H]3C[C@H](C2)c2c(-c4ccc(SC)cc4)ccc(=O)n2C3)cc1	none
COc1cc(Cl)cc(C2NCCc3[nH]cnc32)c1OC (stereo not given)	none
O=[N+]([O-])c1cccc(CN2CC=C(c3ccc(F)cc3)CC2)c1	ST2 inh 35%
